USP8 block = inhibitors of human USP8 deubiquitinase | P40818 | purified USP8, Ub-rhodamine cleavage fluorescence, 30 min | inhibition, % at 20 µM | 47,000 compounds, 4.2% hits
USP7 block = inhibitors of human USP7 deubiquitinase. Q93009. purified USP7, Ub-rhodamine cleavage fluorescence. inhibition, % at 20 µM. 47,000 compounds, 0.3% hits. AID 1645854
USP10 inh = human USP10 deubiquitinase inhibition | inhibition, % at 20 µM | Q14694 | 47,000 compounds, 1.1% hits | purified USP10, Ub-rhodamine fluorescence, 60 min
UCHL1 inh = blocks human UCHL1 ubiquitin-rhodamine cleavage. P09936. purified UCHL1, Ub-rhodamine cleavage fluorescence. inhibition, % at 20 µM. 47,000 compounds, 0.2% hits. AID 1645859
Hits are given with their value. An excerpt weighted towards active compounds, which were near 5% of everything screened. Rule as the data show it: active = inhibition above about 30%; inactive = the rest.

How did CCC(C(=O)NCc1ccncc1)N(c1ccc(C)cc1)S(C)(=O)=O (centres undefined) do in these assays?
USP8 block: inactive; USP7 block: inactive; USP10 inh: inactive; UCHL1 inh: inactive

What do the screens show for `COc1cccc(NC(=O)Cn2cnc3c(c(C)c(C)n3-c3ccccc3)c2=O)c1`?
USP8 block: inactive; USP7 block: inactive; USP10 inh: inactive; UCHL1 inh: inactive

What do the screens show for `N#Cc1ccc(OCC(=O)Nc2ccc(-c3cn4ccsc4n3)cc2)cc1`?
USP8 block: 46; USP7 block: inactive; USP10 inh: inactive; UCHL1 inh: inactive

How did O=C(Cn1c(CNC(=O)c2ccccc2)nc2ccccc21)Nc1ccc(F)cc1 do in these assays?
USP8 block: 72; USP7 block: inactive; USP10 inh: 44; UCHL1 inh: inactive

What do the screens show for `COc1ccccc1CNC(=O)C1c2ccccc2C(=O)N1c1ccc(F)cc1` (centres undefined)?
USP8 block: inactive; USP7 block: inactive; USP10 inh: inactive; UCHL1 inh: inactive

How did O=C(NC1CC1)c1nc(-c2cn(-c3ccc(Cl)cc3)nn2)no1 do in these assays?
USP8 block: 40; USP7 block: inactive; USP10 inh: inactive; UCHL1 inh: inactive

Results for COc1ccc(CC(C#N)(C(=O)NC2CCCCC2)c2nc3ccccc3[nH]2)cc1 (centres undefined) ?
USP8 block: 70; USP7 block: inactive; USP10 inh: inactive; UCHL1 inh: inactive

Results for O=c1ccc(-c2nc(-c3cccc(Br)c3)no2)cn1Cc1ccncc1 ?
USP8 block: inactive; USP7 block: inactive; USP10 inh: inactive; UCHL1 inh: inactive

Results for COc1ccccc1N(Cc1ccccc1)S(=O)(=O)c1cccc(C(=O)Nc2cccc(C(F)(F)F)c2)c1 ?
USP8 block: inactive; USP7 block: inactive; USP10 inh: inactive; UCHL1 inh: inactive

How did CCNC(=O)c1cc2nc(N(C)C)n(-c3ccccc3)c2s1 do in these assays?
USP8 block: 75; USP7 block: inactive; USP10 inh: inactive; UCHL1 inh: inactive

How did Cc1nc2ccc(NC(=O)COc3ccccc3[N+](=O)[O-])cc2s1 do in these assays?
USP8 block: 44; USP7 block: inactive; USP10 inh: inactive; UCHL1 inh: inactive

What do the screens show for `O=C(NCc1ccc(F)cc1)c1ccc(-c2cccs2)cc1`?
USP8 block: inactive; USP7 block: inactive; USP10 inh: inactive; UCHL1 inh: inactive

How did Cc1ccc(CNC(=O)CCC(=O)NCc2ccc3c(c2)OCO3)o1 do in these assays?
USP8 block: inactive; USP7 block: inactive; USP10 inh: inactive; UCHL1 inh: inactive

What do the screens show for `O=C(NCc1cc(F)cc(F)c1)c1c(O)c2cnn(Cc3ccccc3)c2[nH]c1=O`?
USP8 block: inactive; USP7 block: inactive; USP10 inh: inactive; UCHL1 inh: inactive

How did CSCCC(NC(=O)c1ccccc1)c1nc2ccccc2n1CC(=O)Nc1ccccc1 (centres undefined) do in these assays?
USP8 block: 46; USP7 block: inactive; USP10 inh: 41; UCHL1 inh: inactive

What do the screens show for `Cc1cc2n(n1)CC(C)(C(=O)NCc1ccccc1)N(c1ccc3c(c1)OCCO3)C2=O` (centres undefined)?
USP8 block: inactive; USP7 block: inactive; USP10 inh: inactive; UCHL1 inh: inactive

How did COc1cc(C)cc2c1C(=O)c1c(cc(O)c(Cl)c1O)C2=O do in these assays?
USP8 block: inactive; USP7 block: 72; USP10 inh: inactive; UCHL1 inh: 73

What do the screens show for `COCCN1CCn2c(nc3cc(C(=O)NC4CCCCC4)ccc32)C1`?
USP8 block: inactive; USP7 block: inactive; USP10 inh: inactive; UCHL1 inh: inactive

What do the screens show for `COc1ccccc1C(=O)N1CCc2cc(S(=O)(=O)N3CCCC3)ccc21`?
USP8 block: inactive; USP7 block: inactive; USP10 inh: inactive; UCHL1 inh: inactive

Results for O=C(NC1CC1)c1nc(-c2cn(-c3ccc(F)cc3)nn2)no1 ?
USP8 block: inactive; USP7 block: inactive; USP10 inh: inactive; UCHL1 inh: inactive

Results for CCOC(=O)C(C)Sc1ncnc2c1sc1nc(N3CCCC3)c3c(c12)CC(C)(C)OC3 (centres undefined) ?
USP8 block: 45.7; USP7 block: inactive; USP10 inh: inactive; UCHL1 inh: inactive

Results for O=C(CSc1nc2ccccc2[nH]1)c1ccccc1F ?
USP8 block: inactive; USP7 block: inactive; USP10 inh: inactive; UCHL1 inh: inactive

How did O=C(Nc1ccccc1)c1ccnc(Nc2ccc(F)cc2)c1 do in these assays?
USP8 block: 40; USP7 block: inactive; USP10 inh: inactive; UCHL1 inh: inactive

What do the screens show for `Cc1cc(-c2noc(-c3ccoc3C)n2)c2ccccc2n1`?
USP8 block: 37; USP7 block: inactive; USP10 inh: inactive; UCHL1 inh: inactive
